# Inconclusive results are not listed. The source made the active and inactive calls. Calls come from the whole dose curve; as a rule, active = well fitted cell-killing curve with a large enough effect; inconclusive = small, poorly fitted or top-dose-only effect, or effect the other way; inactive = no such curve, though single readings can be large or run the other way.
# Assay: Quantitative High-Throughput drug screen in 47 multiple myeloma cell lines against the NCATS MIPE library collection: L363_DSMZ cell viability assay (AID 1918984); note: nearly all actives have a fitted effect of over 40% in size
# Conditions: L363 myeloma viability, CellTiter-Glo ATP luminescence, 48 h; viability (% of control): at 45.8 µM (top of the series)
# Excerpt: PI: Beverly A. Mock Ph.D.
# Laboratory of Cancer Biology and Genetics,
# Center for Cancer Research, National Cancer Institute,
# National Institute of Health, Bethesda, Maryland
# Drug resistance and disease progression are common in multiple myeloma (MM) patients, underscoring the need for new therapeutic combinations. […] We hypothesized that effective combinations would reduce MYC expression and enhance p16 activity. […] These preclinical data identify potentially useful drug combinations for evaluation in drug-resistant MM and reveal potential mechanisms of combined drug sensitivity.
# Described herein is the primary MIPE qHTS used to cherrypick compounds. Validated compounds were then further tested for potential synergistic activiy.
# [1] Peat TJ, Gaikwad SM, Dubois W, Gyabaah-Kessie N, Zhang S, Gorjifard S, Phyo Z, Andres M, Hughitt VK, Simpson RM, Miller MA, Girvin AT, Taylor A, Williams D, D'Antonio N, Zhang Y, Rajagopalan A, Flietner E, Wilson K, Zhang X, Shinn P, Klumpp-Thomas C, McKnight C, Itkin Z, Chen L, Kazandijian D, Zhang J, Michalowski AM, Simmons JK, Keats J, Thomas CJ, Mock BA. Drug combinations identified by high-throughput screening promote cell cycle transition and upregulate Smad pathways in myeloma. Cancer Lett. 2023 Aug 1;568:216284. doi: 10.1016/j.canlet.2023.216284. Epub 2023 Jun 24. PMID: 37356470; PMCID: PMC10408729.
# SEQUENCE No. (e.g., 1, 2, 3, etc.); […] (e.g., Cells, Incubation, Reagent, etc.); VALUE and DESCRIPTION.
# 1; Cells; 5 uL; white, solid bottom 1536-well Greiner assay plate.
# 2; Compounds; 23 nL; Kalypsis pin tool (Wako USA) equipped with a 1536-well pin head to transfer to the assay plates.
# 3; Incubation; 48 hours; 37C incubation.
# 4; Reagent;5uL; CellTiter Glo (Promega).
# 5; Detector; 425V; Luminescence; Viewlux PerkinElmer.
# NOTES (numbers refer to Sequence numbers above)
# 1. The cell-based screening methods employed in this study were like those previously published. Briefly, the corresponding myeloma cell lines were screened in 1,536-well plates with 500 cells, 5-uL per well for inhibition of cell viability (assessed by measuring ATP levels with CellTiterGlo).
# 2. NCATS MIPE 4.0 library of approved and investigational drugs were added using the Kalypsis pin tool. Wells treated with DMSO only for 100% viability and media only for 0% viability were used as controls.
# 3. The assay plates were covered and incubated for 48 hours in a 37C, 5% CO2 incubator with controlled humidity.
# 4. After 48 hours, CellTilter-GloTM luminescent substrate mix (Promega) reagent was added to the assay plate and plates we incubated for 5 min at room temperature.
# 5. Signal was measured as median relative luminescence units on a ViewLux (PerkinElmer) multiplate reader.
# [1] Heske CM, Davis MI, Baumgart JT, Wilson K, Gormally MV, Chen L, Zhang X, Ceribelli M, Duveau DY, Guha R, Ferrer M, Arnaldez FI, Ji J, Tran HL, Zhang Y, Mendoza A, Helman LJ, Thomas CJ. Matrix Screen Identifies Synergistic Combination of PARP Inhibitors and Nicotinamide Phosphoribosyltransferase (NAMPT) Inhibitors in Ewing Sarcoma. Clin Cancer Res. 2017 Dec 1;23(23):7301-7311. doi: 10.1158/1078-0432.CCR-17-1121. Epub 2017 Sep 12. PMID: 28899971; PMCID: PMC6636827.
# Potency is the fitted concentration of half-maximal effect.
Structure (SMILES),viability (% of control),Potency
CC1=C(C(=O)Nc2cc3cn[nH]c3cc2F)C(c2ccc(C(F)(F)F)cc2)CC(=O)N1 (stereo not given),92.5% (inactive),
CNC(=O)c1ccc2c(C(=Nc3cccc(CN(C)C)c3)c3ccccc3)c(O)[nH]c2c1,,4.18 µM (active)
C=CCc1cccc(C=NNC(=O)CN2CCN(Cc3ccccc3)CC2)c1O,,6.62 µM (active)
O=C(NC[C@H](O)CO)c1ccncc1Nc1ccc(I)cc1F,,13.2 µM (active)
CN[C@@H]1CN(c2ccc3c(=O)c(C(=O)O)cn(-c4nccs4)c3n2)C[C@@H]1OC,124% [at 23.2 µM] (inactive),
CCCCCCCCCCCCCC(=O)N[C@H](CO)[C@H](O)c1ccc([N+](=O)[O-])cc1,,16.6 µM (active)
COc1ccc2c(c1)c(C1=C(c3c[nH]c4ccccc34)C(=O)NC1=O)cn2CCCN(C)C,,13.2 µM (active)
CC[C@]1(O)C[C@H]2CN(CCC3=c4ccccc4=N[C]3[C@@](C(=O)OC)(c3cc4c(cc3OC)N(C)[C@H]3[C@@](O)(C(N)=O)[C@H](O)[C@]5(CC)C=CCN6CC[C@]43[C@@H]65)C2)C1,,0.132 µM (active)
COC1CCC(C(=O)c2ccc3nc4c(cc3c2)CCCO4)CC1 (stereo not given),,23.5 µM (active)
COc1ccc(CCN(C)CCCOc2ccc(S(=O)(=O)c3[nH]c4ccccc4c3C(C)C)cc2)cc1OC,135% (inactive),
NC(=O)c1noc([C@H](CCCC2CCCCC2)CC(=O)NO)n1,124% (inactive),
CC(=O)OCC(=O)[C@@]12OC(C)(C)O[C@H]1C[C@H]1[C@@H]3C[C@H](F)C4=CC(=O)C=C[C@]4(C)[C@@]3(F)[C@@H](O)C[C@@]12C,91.7% (inactive),
CO[C@H]1/C=C\O[C@@]2(C)Oc3c(C)c(O)c4c(O)c(c5c(nc6cc(C)ccn65)c4c3C2=O)NC(=O)C(C)=CC=C[C@H](C)[C@H](O)[C@@H](C)[C@@H](O)[C@@H](C)[C@H](OC(C)=O)[C@H]1C,,20.9 µM (active)
CNC(=O)c1cc(Oc2ccc(NC(=O)Nc3ccc(Cl)c(C(F)(F)F)c3)c(F)c2)ccn1,,6.62 µM (active)
O=C1NC(=O)C(c2cnc3ccccn23)=C1c1cn2c3c(cccc13)CN(C(=O)N1CCOCC1)CC2,,0.0093 µM (active)
CCC(C)SSc1ncc[nH]1 (stereo not given),,2.96 µM (active)
CO[C@H]1C=CO[C@@]2(C)Oc3c(C)c(O)c4c(O)c(c(C=NN5CCN(C)CC5)c(O)c4c3C2=O)NC(=O)C(C)=CC=C[C@H](C)[C@H](O)[C@@H](C)[C@@H](O)[C@@H](C)[C@H](OC(C)=O)[C@H]1C,98.7% [at 15.3 µM] (inactive),
FC(F)(F)c1ccc(C=Cc2nc(COc3ccc(CCCCn4ccnn4)cc3)co2)cc1,,0.001 µM (active)
N#CC(c1ccc(Cl)cc1)c1c(Cl)cc(-n2ncc(=O)[nH]c2=O)cc1Cl (stereo not given),,16.6 µM (active)
CC(C)n1c(C=C[C@H](O)C[C@H](O)CC(=O)O)c(-c2ccc(F)cc2)c2ccccc21,,4.18 µM (active)

Structure (SMILES),viability (% of control),Potency
Cc1cc(CS(=O)(=O)c2ccccc2)cc(OCc2ccc(CN3CCC[C@H]3CO)cc2)c1,,8.33 µM (active)
CCC(=O)N1CCN(c2ccc(-n3c(=O)ccc4cnc5ccc(-c6cnc7ccccc7c6)cc5c43)cc2C(F)(F)F)CC1,15.4% (inactive),
Cc1ccc(S(=O)(=O)Nc2nc3ccccc3nc2Nc2ccc3nsnc3c2)cc1,,0.204 µM (active)
CCCCCOC(=O)Nc1nc(=O)n([C@@H]2O[C@H](C)[C@@H](O)C2O)cc1F (stereo not given in full),73.5% (inactive),
C[C@@H]1[C@H](C)CC[C@]2(C(=O)O)CC[C@]3(C)C(=CC[C@@H]4[C@@]5(C)CC[C@H](O)C(C)(C)[C@H]5CC[C@]43C)[C@@H]12,121% [at 92.2 µM] (inactive),
CC[C@H](C)C(=O)O[C@H]1C[C@H](O)C=C2C=C[C@H](C)[C@H](CC[C@@H](O)C[C@@H](O)CC(=O)O)[C@H]21,85.8% (inactive),
COc1ccc2ccc(=O)oc2c1CC=C(C)C,,10.5 µM (active)
CC(=O)Nc1cccc(-n2c(=O)n(C3CC3)c(=O)c3c(Nc4ccc(I)cc4F)n(C)c(=O)c(C)c32)c1,,5.9 µM (active)
COc1cc(N2CCN(C)CC2)ccc1Nc1nc(N)c(C(=O)c2c(Cl)cccc2Cl)s1,,20.9 µM (active)
CCN(CCO)CCCOc1ccc2c(Nc3cc(CC(=O)Nc4cccc(F)c4)[nH]n3)ncnc2c1,86.6% (inactive),
Nc1ccn([C@@H]2O[C@H](CO)[C@@H](O)[C@H]2O)c(=O)n1,94.1% (inactive),
Fc1ccc(CNc2ncnc3ccc(F)cc23)cc1,,5.26 µM (active)
CC1=C(CC(=O)O)c2cc(F)ccc2C1=Cc1ccc(S(C)=O)cc1 (stereo not given),,13.2 µM (active)
CCCCn1c(=O)n(Cc2ccccc2F)c(=O)c2[nH]c(Cc3ccc(NC(C)=O)cc3)nc21,105% (inactive),
CN(C)CCOc1ccc(-c2nc(-c3ccc4c(c3)CCC4=NO)c(-c3ccncc3)[nH]2)cc1,,6.62 µM (active)
CCN(CC)CCCCNc1nc2cc(Cl)c(Cl)cc2nc1-c1ccc(-c2cccs2)s1,,5.9 µM (active)
CN[C@H]1[C@@H](O[C@@H]2[C@H](O[C@@H]3[C@@H](O)[C@@H](O)[C@@H](N=C(N)N)[C@@H](O)[C@@H]3N=C(N)N)O[C@H](C)[C@@]2(O)C=O)O[C@@H](CO)[C@@H](O)[C@H]1O,,0.0053 µM (active)
OC[C@H]1O[C@@H](Oc2ccc(O)cc2)[C@H](O)[C@@H](O)[C@H]1O,86.3% (inactive),
CC(C)N(CCCNC(=O)Nc1ccc(C(C)(C)C)cc1)C[C@H]1O[C@@H](n2cc(Br)c3c(N)ncnc32)[C@H](O)[C@H]1O,64.5% (inactive),
Cc1cccc(Nc2nc(N[C@@H]3CCCC[C@H]3N)ncc2C(N)=O)c1,,16.6 µM (active)

# — PubChem BioAssay (NCATS)
